Over roughly 59,000 sequences, the read-out has its median near -0.00055; the lowest 2% begin near -2. The sample as a whole holds a higher share of the lowest values than the screen did.
Assay: Identification of proteins required for the processing of the EWS-FLI1 nascent transcript;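 further: robust z of luciferase light less the median z of siRNAs with the same seed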
Details: TC32 Ewing sarcoma NR0B1-luc vs CMV-luc (EWS-FLI1 target promoter against control promoter), 48 h; screened at 20 nM (by protocol)
How it was run: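 Readout: OneGlo luminescence, 48 h post-transfection, TC32-NR0B1-luc vs TC32-CMV-luc in parallel. siRNA 20 nM final, RNAiMax lipid, 600 cells/well; z-score-MAD transformed, then seed-adjusted.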

| Sequence | seed-corrected z-score |
| --- | --- |
| UUCUGUAUCUGCUCCUUGU against PFDN2 | 1.09 |
| UUUCUCAUCAAAGAACUCC against PPP2R1A | -0.546 |
| UUUUGUAUGUAGACAUUGG against DEFB135 | -0.8 |
| UGAUGUUUCGCAGGCACCG against CRHR1 | 0.0226 |
| UACUGAACUCCAUCUGACU against C1orf198 | 1.54 |
| UCACCUUCCGCUUCGACUU against FAM181B | 2.19 |
| UGUUUUGCCGUCGAGGUGC against LOC642620 | 0.782 |
| UGCACGAUCCGUUUGCUUC against RNASE11 | -0.108 |
| AAUUUCUCCAGAAUCUAUG against TENM4 | -2.16 |
| UUUCCCAUCAGGGUUAAGC against OR2A12 | -0.365 |
| UUCUCAAUGAUAUUAUGGG against SREBF2 | -0.569 |
| UAAUGUCAAAUUUUCCUCC against P2RX7 | -0.332 |
| UCAAAUUCGUCCUGGGUCC against UGT1A5 | -1.44 |
| UCUUUGAGAAUGUCAAGCU against TIMM44 | 0.11 |
| AACCGUGUAACCAUAGCUC against GABRQ | 0.126 |
| UGUCGUCAAAGUAUAAUCG against ETV5 | -2.12 |
| UUCGUGAAAGGAUCUGCUG against FRMD4B | -0.649 |
| UUGAGUUUGAUGCCGCUGC against MKNK2 | -0.331 |

| Sequence | seed-corrected z-score |
| --- | --- |
| UGAGUUGAACACGUAGCCC against ALPI | 0.286 |
| UGGUAUAUAAGGGAUGAGC against ZNF611 | -2.07 |
| UGAUCUACUAUGGUCCCUC against CPSF6 | 0.287 |
| UGGAGUAUGAGUCCCAUUC against MTPAP | -15.6 |
| UUCCUAAUACCACAAUUGC against NKIRAS1 | -0.00171 |
| AUAUCUACGAUCUAUAUCU against LOC645553 | 0.695 |
| UCCUUUAGCACCUUCACCG against RAD23A | -2.73 |
| UAUGCUUUCUUGACAGCCC against KCNAB1 | -4.96 |
| ACCUUGACCAGAAAGCUGC against C20orf27 | -0.672 |
| UCAGCUAACUCUGUCUCUG against SNX19P3 | -0.302 |
| UAUGGGACACUUAUUGGAG against PVRIG | -0.543 |
| UCUGUGUAGCUCGGACACC against OR7E24 | -0.966 |
| AUCGCUGUAGCACUUGUGC against PKP3 | -0.54 |
| UCAUGGUCCGAAGCUGGUG against LHX2 | -2.03 |
| UGUAGGAUCUGUCUCCAGG against LOC728587 | -0.669 |
| UGCGGAUACAGAUCACUCC against WDR87 | -2.28 |
| UCAGUGUUGGACUCCAUGC against NR2E3 | 0.652 |
| UUUGGAGCAAGUAAUCCCU against ATP5SL | 0.0327 |
